“And” between values parts separate entries of the source, which are not always exact repeats. Equal values may be shown once. In all, about 5,500 compounds went through this assay and about 2,000 (36%) were called active. Roughly 18% stayed inconclusive and do not appear here. Cut-off read from the data, not from the text of the source: active = normalized growth mostly below about 0.91 (no sharp cut-off); inconclusive = no clear call, values can overlap the other calls; inactive = mostly above about 0.92. The list shows a part of the results.
Assay: chemical genetic growth profiling, strain panel (AID 1159580);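 note: tested at 20 µM; growth read once vehicle control cultures reached saturation at 30 °C; 1 = growth at the plate median or of vehicle wells; lower values mean less growth of the strain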
Conditions: S. cerevisiae deletion strains, growth OD

Measured: normalized growth

Nc1ccc(C(=O)NCC(=O)O)cc1
inactive: locus YAL021C, strain ccr4, hits give low values 1.02 | locus YAL026C, strain drs2, hits give low values 1.02 | locus YAL030W, strain snc1, hits give low values 0.998 | locus YBL061C, strain skt5, hits give low values 1.01 | locus YBR009C, strain hhf1, hits give low values 1.01 | locus YBR021W, strain FUR4, hits give low values 1.01 | locus YBR023C, strain chs3, hits give low values 1.02 | locus YBR171W, strain sec66, hits give low values 1.02 | locus YBR229C, strain ROT2, hits give low values 1 | locus YBR231C, strain swc5, hits give low values 1.01 | locus YBR279W, strain paf1, hits give low values 1.01 | locus YCL011C, strain gbp2, hits give low values 1.02 | locus YCL016C, strain dcc1, hits give low values 1.02 | locus YCL029C, strain bik1, hits give low values 1 | locus YCL069W, strain vba3, hits give low values 1 | locus YCR088W, strain abp1, hits give low values 1.01 | locus YDL005C, strain med2, hits give low values 1.01 | locus YDL035C, strain GPR1, hits give low values 1.01 | locus YDL040C, strain nat1, hits give low values 1 | locus YDL074C, strain BRE1, hits give low values 0.992 | locus YDL101C, strain DUN1, hits give low values 1 | locus YDL134C, strain PPH21, hits give low values 1.01 | locus YDL185W, strain tfp1, hits give low values 1.01 | locus YDL192W, strain arf1, hits give low values 1.01 | locus YDR001C, strain nth1, hits give low values 1.01 | locus YDR069C, strain doa4, hits give low values 1 | locus YDR101C, strain arx1, hits give low values 0.993 | locus YDR137W, strain rgp1, hits give low values 1.02 | locus YDR150W, strain NUM1, hits give low values 1.01 | locus YDR159W, strain sac3, hits give low values 0.979 | locus YDR162C, strain NBP2, hits give low values 1.01 | locus YDR195W, strain ref2 0.999 | locus YDR297W, strain sur2, hits give low values 1.02 | locus YDR318W, strain mcm21, hits give low values 1.02 | locus YDR334W, strain swr1, hits give low values 1.04 | locus YDR335W, strain msn5, hits give low values 1.02 | locus YDR388W, hits give low values 1 | locus YDR392W, strain spt3, hits give low values 1.03 | locus YDR502C, strain sam2, hits give low values 1.01 | locus YEL003W, strain gim4, hits give low values 1.02 | locus YEL037C, strain rad23, hits give low values 0.998 | locus YEL061C, strain CIN8 (second series), hits give low values 1.01 | locus YEL061C, strain CIN8, hits give low values 1 | locus YER015W, strain faa2, hits give low values 0.996 | locus YER016W, strain bim1, hits give low values 1.02 | locus YER110C, hits give low values 1.02 | locus YER111C, strain swi4, hits give low values 0.996 | locus YER155C, strain BEM2 (second series), hits give low values 1.02 | locus YER155C, strain BEM2, hits give low values 0.994 | locus YER167W, strain BCK2, hits give low values 1.01 | locus YFR010W, strain ubp6, hits give low values 0.999 | locus YGL078C, strain dbp3, hits give low values 1.02 | locus YGL086W, strain mad1, hits give low values 1.01 | locus YGL167C, strain pmr1, hits give low values 1.02 | locus YGL173C, strain kem1, hits give low values 1.01 | locus YGL227W, strain vid30, hits give low values 1 | locus YGL240W, strain doc1, hits give low values 0.993 | locus YGL248W, strain PDE1, hits give low values 0.992 | locus YGL253W, strain hxk2, hits give low values 1.02 | locus YGR135W, strain pre9, hits give low values 1.04 | locus YGR229C, strain SMI1, hits give low values 0.99 | locus YGR252W, strain gcn5, hits give low values 1.01 | locus YHR013C, strain ard1, hits give low values 1.03 | locus YHR027C, strain rpn1, hits give low values 1.02 | locus YHR030C, strain SLT2, hits give low values 1.01 and 0.968 | locus YHR079C, strain IRE1 (second series), hits give low values 1.01 | locus YHR079C, strain IRE1, hits give low values 0.971 | locus YHR094C, strain hxt1, hits give low values 1.01 | locus YHR129C, strain ARP1, hits give low values 1 | locus YHR142W, strain chs7, hits give low values 1.02 | locus YHR200W, strain rpn10, hits give low values 1.02 | locus YIL066C, strain RNR3, hits give low values 1 | locus YIL073C, strain SPO22, hits give low values 1.05 | locus YIL125W, strain kgd1, hits give low values 1.01 | locus YIR030C, strain dcg1, hits give low values 1 | locus YJL092W, strain hpr5, hits give low values 1.02 | locus YJL095W, strain BCK1 (second series), hits give low values 1.01 | locus YJL095W, strain BCK1, hits give low values 0.985 and 0.967 | locus YJL115W, strain asf1, hits give low values 1.02 | locus YJL129C, strain trk1, hits give low values 1.02 | locus YJL134W, strain LCB3, hits give low values 1 | locus YJL154C, strain vps35, hits give low values 1 | locus YJL164C, strain tpk1, hits give low values 1.01 | locus YJL166W, strain qcr8, hits give low values 1.03 | locus YJL168C, strain set2, hits give low values 1 | locus YJL187C, strain SWE1 (second series), hits give low values 0.982 | locus YJR043C, strain POL32, hits give low values 1.01 | locus YJR066W, strain TOR1, hits give low values 0.928 | locus YJR075W, strain HOC1, hits give low values 0.999

Source: PubChem BioAssay AID1159580 (chemical genetic matrix, 2015)
